Test results from PubChem BioAssay AID602163 (The Scripps Research Institute Molecular Screening Center, 2012).
About 1,100 (0.31%) of roughly 360,000 compounds were called active. Shown is part of a subset that was picked to be rich in actives. Unmarked numbers belong to inactive results. Rule as the data show it: active = activation above about 7.5%; inactive = the rest.

Test system: Methionine sulfoxide reductase A (Bos taurus)
Test: activation of methionine sulfoxide reductase A – biochemical, absorbance, bovine, HTS, primary screen (AID 602163);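 also: 0% = vehicle and 100% = reference activator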
Conditions: purified bovine MsrA, absorbance read-out; at 10.6 µM; stronger effect = higher value

| Compound | activation |
| --- | --- |
| COC(=O)C1(O)CC(C(C)C)=NN1C(=O)c1ccc(Cl)cc1 (stereo not given) | -2.59% |
| CCOc1ccc2[nH]c(=O)c(CN(CCCO)C(C)=O)cc2c1 | -0.13% |
| O=C(O)C1CCCCC1C(=O)Nc1ccc(Cl)cc1 (stereo not given) | 9.28% (active) |
| CCOc1ccc2nc(N3CCCN(C(=O)Nc4ccccc4C)CC3)c(C#N)cc2c1 | -1.05% |
| O=S1(=O)C=C(SCCN2CCCC2)c2ccccc21 | 3.43% |
| Fc1ccccc1COc1ccccc1CNCc1ccncc1 | -0.5% |
| Cc1[nH]c(C)c(S(=O)(=O)N2CCN(c3cccc(C(F)(F)F)c3)CC2)c1C(=O)N1CCCC1 | -2.75% |
| COC(=O)C1[C@H]2SC(C)(C)C(C(=O)OC)N2C(=O)N1Cc1nc2ccccc2s1 (stereo not given in full) | -2.77% |
| O=C(O)/C=C/c1cn(Cc2ccccc2)nc1-c1cccs1 | 9.05% (active) |
| O=C(NCc1ccccc1)C1c2ccccc2OCC(=O)N1C1CC1 (stereo not given) | 8.21% (active) |
| O=C(NC1CCN(C(=S)Nc2ccc(Cl)cc2)CC1)C1CCCCC1 | -9.13% |
| Cn1c(=O)c2[nH]c(NCC3CCCO3)nc2n(-c2ccccc2)c1=O (stereo not given) | -0.78% |
| CC(=O)c1ccc(-n2nnnc2SCC(=O)N2CCN(C(=O)c3ccco3)CC2)cc1 | -6.56% |
| O=C(CN1C(=O)NC2(CCCC2)C1=O)OCCOc1ccc(F)cc1 | -0.72% |
| Cn1sc(NC(=O)c2ccccc2)nc1=O | 14.9% (active) |
| CSC1=NCCN1C(=O)Cc1cccc2ccccc12 | -1.62% |
| CC1Oc2ccccc2N(Cc2cccnc2)C1=O (stereo not given) | -2.41% |
| CCN(CC)C(=O)Cn1cc(S(=O)(=O)CC(=O)NCc2ccc3c(c2)OCO3)c2ccccc21 | -1.14% |
| COc1ccc(C2C(C(C)=O)=C(O)C(=O)N2c2nccs2)cc1 (stereo not given) | -4.03% |
| CC1=NNC(=O)C1CCC(=O)N/N=C\c1ccc(Cl)c(Cl)c1 (stereo not given) | -2.03% |
| CCN(CC)S(=O)(=O)c1ccc(OC(C)C)c(N)c1 | -3.46% |
| C[C@H](NC(=O)c1ccccc1Cl)C(=O)OCC(=O)N1CCN(c2ccccc2)CC1 | 1.01% |
| COc1ccc(CCNC(=O)CN2CCC(n3nnc4cc(F)ccc43)CC2)cc1OC | -2.2% |
| CC1(C)S[C@@H]2[C@H](NC(=O)COc3ccccc3)C(=O)N2C1C(=O)OCc1ccccc1 (stereo not given in full) | 8.55% (active) |
| Nc1cc(OC(=O)c2ccccc2Br)nn1S(=O)(=O)c1ccccc1 | -3.8% |

| Compound | activation |
| --- | --- |
| FC(F)(F)c1ccc(-n2cn[nH]c2=S)cc1 | 4.3% |
| Cc1ccccc1NC(=O)c1nn(-c2ccc(F)c(F)c2)ccc1=O | 0.66% |
| CC1CCC2CCCCC2N1C(=O)c1cc([N+](=O)[O-])cc([N+](=O)[O-])c1 (stereo not given) | -1.47% |
| c1ccc(CN=C2Nc3ccccc3CS2)nc1 | -3.81% |
| O=C(Cc1ccc(NC(=O)C2CCCN(C(=O)C3CCCCC3)C2)cc1)Nc1cccc(C(=O)N2CCCCC2)c1 (stereo not given) | 8.7% (active) |
| COc1ccc(C(=O)NCC2CCCO2)cc1S(=O)(=O)NCc1ccc(Cl)cc1 (stereo not given) | -6% |
| O=C(NCCCN1CCOCC1)c1cnn2c(-c3ccccc3)cc(-c3ccccc3)nc12 | 0.61% |
| CC(NS(=O)(=O)c1ccccc1)c1n[nH]c(=S)n1-c1ccccc1 (stereo not given) | -0.57% |
| NC(N)=Nc1nc2ccc(Br)cc2c(=O)[nH]1 | -1.23% |
| NC1=CC(=O)C(=O)c2cccnc21 | 15.2% (active) |
| Cn1nnnc1SCC(=O)Nc1cccc(S(=O)(=O)N2CCCCC2)c1 | -4.48% |
| CC(=O)C1=C(O)C(=O)N(c2ccc(Br)cc2)C1c1ccc([N+](=O)[O-])cc1 (stereo not given) | -4.41% |
| O=C(CSc1ccccc1)Nc1cccc(S(=O)(=O)N2CCCCC2)c1 | -2.42% |
| Cc1cc(OC(C)C(=O)Nc2ccc(S(=O)(=O)Nc3onc(C)c3C)cc2)cc(C)c1Cl (stereo not given) | -4.68% |
| COc1ccc(C(=O)OCC(=O)c2ccc(C)c(S(=O)(=O)N3CCOCC3)c2)cc1OC | -4.43% |
| COc1ccc(NC(=O)COC(=O)CNC(=O)C2CCCCC2)cc1 | -4.73% |
| CN1c2ccc(C=O)c3c(C=O)ccc(c23)N(C)C1(C)C | 9.27% (active) |
| NC(=O)NCCCC(=O)O | 5.76% |
| CCn1c(C)nc2c1C(=O)c1ccccc1C2=O | 6.51% |
| COc1ccc(S(=O)(=O)N(C)C)cc1NC(=O)COC(=O)c1n[nH]c2ccccc12 | -0.9% |
| COc1ccc(N2CCN(S(=O)(=O)c3cc4c5c(c3)C(C)C(=O)N5CCC4)CC2)cc1 (stereo not given) | 0.45% |
| O=C(COC(=O)c1n[nH]c2ccccc12)Nc1ccccc1Br | -2.21% |
| O=C(OCC(=O)N1CCN(c2ccccc2)CC1)c1ccc([N+](=O)[O-])s1 | 8.9% (active) |
| NC(=O)COc1ccc(/C=N/NC(=O)C2CCCN2S(=O)(=O)c2ccc(Cl)cc2)cc1 (stereo not given) | 8.7% (active) |
| CSc1ccc(Cl)c(C(=O)OCC(=O)N2CC(C)OC(C)C2)c1 (stereo not given) | 1.67% |
